Where “and” joins values, the source holds several entries; their conditions need not be identical. Equal entries are not always repeated. More than one record can exist for a structure, and the calls need not agree. Calls of active or inactive are those of the source. The calls were made as follows: active = hit-call score of the fitted dose curve at least 0.9, where 1 is the maximum; inactive = score below 0.9.
Tested on: not listed separately
Test: ATG_DR4_LXR_CIS: Attagene CIS-FACTORIAL HepG2 Assay for human Liver X Receptor (LXR), DR4 submotif (AID 2282929)
Conditions: HepG2 Attagene DR4 cis-reporter, mRNA transcription; actives raise or lower the signal
Method in brief: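 Total RNA from 24 h-treated, MRTU-transfected HepG2 cells underwent reverse transcription, PCR, fluorescent primer extension and restriction digestion before capillary electrophoresis. Both increases and decreases in reporter signal were fitted against DMSO.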

outcome, inactive:
CC(=O)OCC(COC(C)=O)OC(C)=O
CCCCC(CC)COC(=O)CCCCCCCC(=O)OCC(CC)CCCC (stereo not given)
S=c1[nH]c2ccccc2s1
CCCC(=O)O
O=C(NS(=O)(=O)/C=C/c1cccs1)c1ccc(F)cc1Br
CC(C)COC(=O)CCCCC(=O)OCC(C)C
O=C(O)CN(CC(=O)O)CC(=O)O
Oc1ccccc1O
CCCCOC(=O)CCCCC(=O)OCCCC
CC(N)=O
Cc1occc(=O)c1O
CC(=O)[C@@]1(O)CC[C@H]2[C@@H]3CCC4=CC(=O)CC[C@]4(C)[C@H]3CC[C@@]21C
NC=O
CC(=O)CC(c1ccccc1)c1c(O)c2ccccc2oc1=O (stereo not given)
CC1=C(C)S(=O)(=O)CCS1(=O)=O
O=C(N[C@@H](c1ccccc1)[C@@H]1CCCCN1)c1cccc(C(F)(F)F)c1Cl
CCc1cc(C2=C(C(=O)O)N(c3ccccc3C(F)(F)F)S(=O)(=O)c3ccccc32)cc2c1OCO2
Oc1ccc(O)cc1
CC(=O)O[C@]1(C(C)=O)CC[C@H]2[C@@H]3C=C(Cl)C4=CC(=O)[C@@H]5C[C@@H]5[C@]4(C)[C@H]3CC[C@@]21C
CC(C)c1cccc(C(C)C)c1NC(=O)NS(=O)(=O)c1cc(C(C)(C)O)co1
O=C(Oc1ccccc1)c1cccc(C(=O)Oc2ccccc2)c1
Cn1cnc2c1c(=O)[nH]c(=O)n2C
O=C1CCCCC1

AC50, active:
Cc1ccc(C(C)(C)C)c(O)c1 167 µM
COC(=O)[C@H]1[C@H]2C[C@@H]3c4[nH]c5cc(OC)ccc5c4CCN3C[C@H]2C[C@@H](OC(=O)c2cc(OC)c(OC)c(OC)c2)[C@@H]1OC 22.8 µM
CC(C)(O)c1ccc(CNC(=O)c2cccnc2Oc2ccc(F)cc2)cc1 0.184 µM
CN(C)CCCN(C)CCCN(C)C 24.5 µM
CC(C)OC(=O)C(C)(C)Oc1ccc(C(=O)c2ccc(Cl)cc2)cc1 61 µM
CC(=O)O[C@]1(C(C)=O)CC[C@H]2[C@@H]3C=C(Cl)C4=CC(=O)[C@@H]5C[C@@H]5[C@]4(C)[C@H]3CC[C@@]21C 51.7 µM [middle of 4 runs]

Biological target: Aryl hydrocarbon receptor (Homo sapiens) (UniProt P35869)
Sequence (P35869 whole entry, looked up): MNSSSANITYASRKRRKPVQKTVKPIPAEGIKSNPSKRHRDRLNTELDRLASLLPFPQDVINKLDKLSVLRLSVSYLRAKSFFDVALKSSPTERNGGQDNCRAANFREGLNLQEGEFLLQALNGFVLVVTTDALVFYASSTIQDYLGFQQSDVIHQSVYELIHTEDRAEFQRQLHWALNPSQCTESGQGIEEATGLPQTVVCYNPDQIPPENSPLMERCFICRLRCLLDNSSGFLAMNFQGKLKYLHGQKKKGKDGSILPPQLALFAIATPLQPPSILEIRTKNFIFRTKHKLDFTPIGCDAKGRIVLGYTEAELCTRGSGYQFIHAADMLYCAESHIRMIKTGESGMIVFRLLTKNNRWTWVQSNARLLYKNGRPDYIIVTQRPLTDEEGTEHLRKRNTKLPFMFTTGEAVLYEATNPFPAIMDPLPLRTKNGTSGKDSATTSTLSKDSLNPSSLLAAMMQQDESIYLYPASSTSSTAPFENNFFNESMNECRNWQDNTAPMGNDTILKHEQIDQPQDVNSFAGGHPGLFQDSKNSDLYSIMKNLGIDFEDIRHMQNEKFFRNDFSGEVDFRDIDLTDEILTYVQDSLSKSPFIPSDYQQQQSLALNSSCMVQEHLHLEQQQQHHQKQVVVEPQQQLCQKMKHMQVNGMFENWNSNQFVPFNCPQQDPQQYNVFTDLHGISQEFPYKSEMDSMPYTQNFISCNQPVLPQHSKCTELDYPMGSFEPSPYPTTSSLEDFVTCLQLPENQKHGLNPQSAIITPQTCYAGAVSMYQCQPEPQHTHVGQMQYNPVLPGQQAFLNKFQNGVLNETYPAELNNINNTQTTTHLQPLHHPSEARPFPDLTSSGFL
Test: ATG_Ahr_CIS: Attagene CIS-FACTORIAL HepG2 Assay for human Aryl Hydrocarbon Receptor (Ahr) (AID 2282930)
Conditions: HepG2 AhR cis-factorial reporter transcription; actives raise or lower the signal
Method in brief: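 Read-out: reporter mRNA quantified by RT-PCR with fluorescent primer extension and capillary electrophoresis. Human HepG2 liver cells carried transfected cis-promoter reporter units and were exposed to chemical for 24 h; gain or loss fitted relative to DMSO.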

outcome, inactive:
CC(=O)OCC(COC(C)=O)OC(C)=O
Cc1ccc(C(C)(C)C)c(O)c1
CCCC(=O)O
O=C(NS(=O)(=O)/C=C/c1cccs1)c1ccc(F)cc1Br
O=C(O)c1cccnc1
CC(C)COC(=O)CCCCC(=O)OCC(C)C
CN(C)CCCN(C)CCCN(C)C
CCCCOC(=O)CCCCC(=O)OCCCC
CC(N)=O
Cc1occc(=O)c1O
NC=O
CC1=C(C)S(=O)(=O)CCS1(=O)=O
CC(C)OC(=O)C(C)(C)Oc1ccc(C(=O)c2ccc(Cl)cc2)cc1
O=C(N[C@@H](c1ccccc1)[C@@H]1CCCCN1)c1cccc(C(F)(F)F)c1Cl
CC(=O)O[C@]1(C(C)=O)CC[C@H]2[C@@H]3C=C(Cl)C4=CC(=O)[C@@H]5C[C@@H]5[C@]4(C)[C@H]3CC[C@@]21C
O=C(Oc1ccccc1)c1cccc(C(=O)Oc2ccccc2)c1
Cn1cnc2c1c(=O)[nH]c(=O)n2C
O=C1CCCCC1

AC50, active:
COC(=O)[C@H]1[C@H]2C[C@@H]3c4[nH]c5cc(OC)ccc5c4CCN3C[C@H]2C[C@@H](OC(=O)c2cc(OC)c(OC)c(OC)c2)[C@@H]1OC 12.5 µM
CC(N)=O 29 µM
CC(=O)O[C@]1(C(C)=O)CC[C@H]2[C@@H]3C=C(Cl)C4=CC(=O)[C@@H]5C[C@@H]5[C@]4(C)[C@H]3CC[C@@]21C 150 µM and 158 µM

Tested on: not listed separately
Test: ATG_AP_1_CIS: Attagene CIS-FACTORIAL HepG2 Assay for human Activator Protein 1 (AP-1) (AID 2282931)
Conditions: HepG2 Attagene cis-factorial AP-1 reporter mRNA; actives raise or lower the signal
Method in brief: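 HepG2, transient cis-reporter transfection; 24 h; readout RT-PCR/CE fluorescence; DMSO baseline, gain and loss fitted.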

outcome, inactive:
CC(=O)OCC(COC(C)=O)OC(C)=O
Cc1ccc(C(C)(C)C)c(O)c1
CCCCC(CC)COC(=O)CCCCCCCC(=O)OCC(CC)CCCC (stereo not given)
CCCC(=O)O
O=C(NS(=O)(=O)/C=C/c1cccs1)c1ccc(F)cc1Br
O=C(O)c1cccnc1
CC(C)(O)c1ccc(CNC(=O)c2cccnc2Oc2ccc(F)cc2)cc1
CC(C)COC(=O)CCCCC(=O)OCC(C)C
CN(C)CCCN(C)CCCN(C)C
O=C(O)CN(CC(=O)O)CC(=O)O
CCCCOC(=O)CCCCC(=O)OCCCC
CC(N)=O
Cc1occc(=O)c1O
CC(=O)[C@@]1(O)CC[C@H]2[C@@H]3CCC4=CC(=O)CC[C@]4(C)[C@H]3CC[C@@]21C
NC=O
CC(=O)CC(c1ccccc1)c1c(O)c2ccccc2oc1=O (stereo not given)
CC(=O)O[C@]1(C(C)=O)CC[C@H]2[C@@H]3C=C(Cl)C4=CC(=O)[C@@H]5C[C@@H]5[C@]4(C)[C@H]3CC[C@@]21C
CC(C)c1cccc(C(C)C)c1NC(=O)NS(=O)(=O)c1cc(C(C)(C)O)co1
O=C(Oc1ccccc1)c1cccc(C(=O)Oc2ccccc2)c1
Cn1cnc2c1c(=O)[nH]c(=O)n2C
O=C1CCCCC1

AC50, active:
S=c1[nH]c2ccccc2s1 19.8 µM
COC(=O)[C@H]1[C@H]2C[C@@H]3c4[nH]c5cc(OC)ccc5c4CCN3C[C@H]2C[C@@H](OC(=O)c2cc(OC)c(OC)c(OC)c2)[C@@H]1OC 25.5 µM
Oc1ccccc1O 13.3 µM
CC1=C(C)S(=O)(=O)CCS1(=O)=O 166 µM
CC(C)OC(=O)C(C)(C)Oc1ccc(C(=O)c2ccc(Cl)cc2)cc1 74.4 µM
O=C(N[C@@H](c1ccccc1)[C@@H]1CCCCN1)c1cccc(C(F)(F)F)c1Cl 9.01 µM
CCc1cc(C2=C(C(=O)O)N(c3ccccc3C(F)(F)F)S(=O)(=O)c3ccccc32)cc2c1OCO2 38.6 µM
Oc1ccc(O)cc1 48.3 µM
CC(=O)O[C@]1(C(C)=O)CC[C@H]2[C@@H]3C=C(Cl)C4=CC(=O)[C@@H]5C[C@@H]5[C@]4(C)[C@H]3CC[C@@]21C 71.5 µM [middle of 4 runs]
